Reference: PubChem BioAssay AID1159580 (chemical genetic matrix, 2015)
Where “and” joins values, the source holds several entries; their conditions need not be identical. Identical values can stand only once. Among all 5,500 compounds or so, about 2,000 (36%) were called active. Not shown: some 18% with an inconclusive outcome. No stated cut-off is given here; in the data, active means normalized growth mostly below about 0.91 (no sharp cut-off); inconclusive means no clear call, values can overlap the other calls; inactive means mostly above about 0.92. Some of the results follow.

Assay: chemical genetic growth profiling, strain panel (AID 1159580);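 further: tested at 20 µM; growth read once vehicle control cultures reached saturation at 30 °C; 1 = growth at the plate median or of vehicle wells; lower values mean less growth of the strain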
Settings: growth OD

Measured: normalized growth

NCCc1cnc[nH]1
inactive: S. cerevisiae deletion strains, locus YJR066W, strain TOR1, active compounds read low 0.985 | S. cerevisiae deletion strains, locus YJR075W, strain HOC1, active compounds read low 1.01 | S. cerevisiae deletion strains, locus YKL009W, strain mrt4, active compounds read low 1.01 | S. cerevisiae deletion strains, locus YKL068W, active compounds read low 1.01 | S. cerevisiae deletion strains, locus YKL085W, strain MDH1 (second series), active compounds read low 1.01 | S. cerevisiae deletion strains, locus YKL085W, strain MDH1, active compounds read low 1.01 | S. cerevisiae deletion strains, locus YKL160W, strain elf1, active compounds read low 1.02 | S. cerevisiae deletion strains, locus YKL190W, strain CNB1, active compounds read low 0.978 | S. cerevisiae deletion strains, locus YKR001C, strain vps1, active compounds read low 1.01 | S. cerevisiae deletion strains, locus YKR026C, strain gcn3, active compounds read low 1.02 | S. cerevisiae deletion strains, locus YKR091W, strain srl3, active compounds read low 1.02 | S. cerevisiae deletion strains, locus YLL001W, strain dnm1, active compounds read low 1.02 | S. cerevisiae deletion strains, locus YLL026W, active compounds read low 1.02 | S. cerevisiae deletion strains, locus YLL041C, strain sdh2, active compounds read low 1.02 | S. cerevisiae deletion strains, locus YLR027C, strain aat2, active compounds read low 1.01 | S. cerevisiae deletion strains, locus YLR039C, strain RIC1, active compounds read low 1.05 | S. cerevisiae deletion strains, locus YLR058C, strain SHM2, active compounds read low 1.01 | S. cerevisiae deletion strains, locus YLR102C, strain apc9, active compounds read low 1.02 | S. cerevisiae deletion strains, locus YLR113W, strain HOG1, active compounds read low 0.985 | S. cerevisiae deletion strains, locus YLR221C, strain rsa3, active compounds read low 1.05 | S. cerevisiae deletion strains, locus YLR258W, strain gsy2, active compounds read low 1.02 | S. cerevisiae deletion strains, locus YLR262C, strain YPT6 (second series), active compounds read low 1.06 | S. cerevisiae deletion strains, locus YLR262C, strain YPT6, active compounds read low 1 | S. cerevisiae deletion strains, locus YLR268W, strain sec22, active compounds read low 1.02 | S. cerevisiae deletion strains, locus YLR320W, strain mms22, active compounds read low 1.04 | S. cerevisiae deletion strains, locus YLR330W, strain CHS5, active compounds read low 1.01 | S. cerevisiae deletion strains, locus YLR342W, strain FKS1 (second series), active compounds read low 0.997 | S. cerevisiae deletion strains, locus YLR342W, strain FKS1, active compounds read low 1.02 | S. cerevisiae deletion strains, locus YLR357W, strain rsc2, active compounds read low 1 | S. cerevisiae deletion strains, locus YLR370C, strain arc18, active compounds read low 1.01 | S. cerevisiae deletion strains, locus YLR371W, strain rom2, active compounds read low 1 | S. cerevisiae deletion strains, locus YLR384C, strain iki3, active compounds read low 1.02 | S. cerevisiae deletion strains, locus YLR418C, strain cdc73, active compounds read low 1.04 | S. cerevisiae deletion strains, locus YML016C, strain PPZ1, active compounds read low 1.01 | S. cerevisiae deletion strains, locus YML032C, strain rad52, active compounds read low 1.01 | S. cerevisiae deletion strains, locus YML120C, strain ndi1, active compounds read low 1.02 | S. cerevisiae deletion strains, locus YML124C, strain tub3, active compounds read low 1.01 | S. cerevisiae deletion strains, locus YMR058W, strain fet3, active compounds read low 1.02 | S. cerevisiae deletion strains, locus YMR078C, strain ctf18, active compounds read low 1.02 | S. cerevisiae deletion strains, locus YMR125W, strain sto1, active compounds read low 1.02 | S. cerevisiae deletion strains, locus YMR129W, active compounds read low 1.02 | S. cerevisiae deletion strains, locus YMR205C, strain PFK2, active compounds read low 1.04 | S. cerevisiae deletion strains, locus YMR223W, strain ubp8, active compounds read low 1.03 | S. cerevisiae deletion strains, locus YMR231W, strain pep5, active compounds read low 1.01 | S. cerevisiae deletion strains, locus YMR307W, strain GAS1, active compounds read low 0.923 and 0.999 | S. cerevisiae deletion strains, locus YNL067W, strain RPL9B, active compounds read low 0.995 | S. cerevisiae deletion strains, locus YNL071W, strain lat1, active compounds read low 1.02 | S. cerevisiae deletion strains, locus YNL128W, strain TEP1, active compounds read low 1 | S. cerevisiae deletion strains, locus YNL183C, strain NPR1, active compounds read low 0.962 | S. cerevisiae deletion strains, locus YNL209W, strain ssb2, active compounds read low 1.02 | S. cerevisiae deletion strains, locus YNL233W, strain BNI4, active compounds read low 1.01 | S. cerevisiae deletion strains, locus YNL248C, strain rpa49, active compounds read low 1.02 | S. cerevisiae deletion strains, locus YNL250W, strain rad50, active compounds read low 1.05 | S. cerevisiae deletion strains, locus YNL271C, strain bni1, active compounds read low 1.03 | S. cerevisiae deletion strains, locus YNL298W, strain CLA4, active compounds read low 1.02 | S. cerevisiae deletion strains, locus YNL307C, strain MCK1, active compounds read low 1.02 | S. cerevisiae deletion strains, locus YNL322C, strain KRE1 (second series), active compounds read low 1.03 | S. cerevisiae deletion strains, locus YNR049C, strain mso1, active compounds read low 1.04 | S. cerevisiae deletion strains, locus YNR052C, strain pop2, active compounds read low 1.01 | S. cerevisiae deletion strains, locus YOL012C, strain htz1 1.37 | S. cerevisiae deletion strains, locus YOL147C, strain pex11, active compounds read low 1.02 | S. cerevisiae deletion strains, locus YOR001W, strain rrp6, active compounds read low 1.01 | S. cerevisiae deletion strains, locus YOR061W, strain CKA2, active compounds read low 1.01 | S. cerevisiae deletion strains, locus YOR069W, strain VPS5, active compounds read low 1 | S. cerevisiae deletion strains, locus YOR070C, strain gyp1, active compounds read low 1.02 | S. cerevisiae deletion strains, locus YOR080W, strain dia2, active compounds read low 1.01 | S. cerevisiae deletion strains, locus YOR083W, strain WHI5, active compounds read low 1.03 | S. cerevisiae deletion strains, locus YOR106W, strain vam3, active compounds read low 1 | S. cerevisiae deletion strains, locus YOR136W, strain idh2, active compounds read low 1.02 | S. cerevisiae deletion strains, locus YOR144C, strain elg1, active compounds read low 1.01 | S. cerevisiae deletion strains, locus YOR184W, strain ser1, active compounds read low 1.02 | S. cerevisiae deletion strains, locus YOR231W, strain MKK1, active compounds read low 1 | S. cerevisiae deletion strains, locus YOR265W, strain rbl2, active compounds read low 1.02 | S. cerevisiae deletion strains, locus YOR270C, strain vph1, active compounds read low 1.07 | S. cerevisiae deletion strains, locus YOR290C, strain snf2, active compounds read low 0.969 | S. cerevisiae deletion strains, locus YOR316C, strain cot1, active compounds read low 1.02 | S. cerevisiae deletion strains, locus YPL051W, strain arl3, active compounds read low 1 | S. cerevisiae deletion strains, locus YPL078C, strain atp4, active compounds read low 1.02 | S. cerevisiae deletion strains, locus YPL106C, strain sse1, active compounds read low 1.03 | S. cerevisiae deletion strains, locus YPL240C, strain hsp82, active compounds read low 1.01 | S. cerevisiae deletion strains, locus YPL241C, strain CIN2, active compounds read low 1 | S. cerevisiae deletion strains, locus YPR119W, strain clb2, active compounds read low 1.01 | S. cerevisiae deletion strains, locus YPR141C, strain kar3, active compounds read low 1.01 | S. cerevisiae deletion strains, locus YPR163C, strain tif3, active compounds read low 1.03 | S. cerevisiae deletion strains, locus YPR167C, strain met16, active compounds read low 1.02 | S. cerevisiae deletion strains, strain wtn01, active compounds read low 1.01 | S. cerevisiae strains, strain wild type, active compounds read low 0.988
active: S. cerevisiae deletion strains, locus YNL153C, strain GIM3, active compounds read low 0.778 | S. cerevisiae deletion strains, locus YNL175C, strain NOP13, active compounds read low 0.381 | S. cerevisiae deletion strains, locus YNL197C, strain WHI3, active compounds read low 0.662 | S. cerevisiae deletion strains, locus YOR083W, strain WHI5 (second series), active compounds read low 0.582
